Measured values reported in PubChem BioAssay (NCATS).
“And” between values parts separate entries of the source, which are not always exact repeats. Equal values may be shown once. Inconclusive results are not listed. Entries that show only a call come without a potency. The source made the active and inactive calls. Unless noted, the call rests on the fitted dose curve; in most records, active means well fitted curve in the direction sought with a large enough effect; inconclusive means small, poorly fitted or top-dose-only effect, or another doubt; inactive means no such curve, though single readings can be large; an effect the other way counts as inactive or inconclusive.

Experiments:
[1] = Confirmation and Secondary Assay for Modulators of Hemoglobin Beta Chain Splicing at IVS2 654 locus (AID 910);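 further: HeLa cells stably carrying EGFP split by mutant beta-globin IVS2-654 intron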
How it was run: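 HeLa cells stably expressing EGFP interrupted by β-globin IVS2-654 intron, seeded overnight in Opti-MEM/2% FCS, then treated 2 days at 37 °C. Restored splicing read as total peak GFP intensity per well by laser scanning cytometry (488 nm excitation, 500–520 nm emission); 500 nM antisense PNA as control.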

[2] = Cell Viability - LYMP2-001 (AID 921); further: nearly all actives have a fitted effect of over 70% in size; further: potency means the concentration at half of the fitted maximal effect
How it was run: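 qHTS, 1536-well; lymphoblastoid cells, 24 hr compound, 37 C; ATP by CellTiter-Glo, 30 min RT; luminescence; Hill-fit AC50.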

[3] = Confirmation and Secondary Assay for Modulators of Hemoglobin Beta Chain Splicing at IVS2 705 locus (AID 930);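 further: HeLa cells stably expressing the EGFP-705 splicing reporter; GFP fluorescence per well restored by corrected splicing of the IVS2-705 intron in EGFP; series mostly up to about 46 µM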
How it was run: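 Read-out: total peak GFP fluorescence per well (488 nm excitation, 500-520 nm emission) by laser-scanning cytometry. Cells: HeLa EGFP-705 splicing reporter, 2 days compound exposure in Optimem/2% FCS.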

[4] = MultiTox-Fluor Cytotoxicity Assay - LYMP1-001 - Dead Cells (AID 946);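 further: cells exposed to compound for 16 h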; further: potency means the concentration at half of the fitted maximal effect
How it was run: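 Seed 2500 LYMP1-001 cells/well, incubate 5 hr at 37 C; add compound, 16 hr at 37 C; add MultiTox-Fluor reagent, 60 min RT; read dead-cell fluorescence Ex/Em=485/520. Normalize to DMSO and 15 uM tetraoctylammonium bromide.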

[5] = MultiTox-Fluor Cytotoxicity Assay - LYMP1-001 - Live Cells (AID 947); further: potency means the concentration at half of the fitted maximal effect
[6] = Cell Viability - LYMP1-002 - Assay at 16 hr (AID 948); further: potency means the concentration at half of the fitted maximal effect
How it was run: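 Acute cytotoxicity is scored as a concentration-dependent fall in intracellular ATP in a human lymphoblastoid line (LYMP1-002) after 16 hr compound exposure at 37 C, measured by luciferase luminescence.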

[7] = MultiTox-Fluor Cytotoxicity Assay - LYMP1-002 - Dead Cells (AID 960); further: nearly all actives have a fitted effect of over 60% in size; further: potency means the concentration at half of the fitted maximal effect
How it was run: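 Concentration-dependent increases in membrane-leaked protease activity are quantified in LYMP1-002 cells after 16 hr treatment; values are normalized against DMSO and tetraoctylammonium bromide (15 uM) controls and AC50 derived by Hill modeling.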

[8] = MultiTox-Fluor Cytotoxicity Assay - LYMP1-003 - Dead Cells (AID 961);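 further: cells exposed to compound for 16 h at 37 °C; nearly all actives have a fitted effect of over 70% in size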
How it was run: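 LYMP1-003 lymphoblastoid, 2500 cells/well, 5 hr settle then 16 hr cpd at 37 C; MultiTox-Fluor reagent 60 min RT; Ex/Em 485/520 dead-cell signal; norm. DMSO = 0%, 15 uM tetraoctylammonium bromide = 100%; Hill AC50.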

[9] = MultiTox-Fluor Cytotoxicity Assay - LYMP1-003 - Live Cells (AID 962);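 further: cells exposed to compound for 16 hours at 37 °C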; further: potency means the concentration at half of the fitted maximal effect
How it was run: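 Human lymphoblastoid line LYMP1-003 in complete culture medium, treated 16 hr with titrated compounds. Viable cells quantified via cell-permeant GF-AFC substrate fluorescence; AC50 derived by Hill fitting.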

[10] = Cell Viability - LYMP1-003 - Assay at 24 hr (AID 963); further: potency means the concentration at half of the fitted maximal effect
How it was run: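 The lymphoblastoid line was treated with titrated compounds for 24 hours, and viable cell number estimated from luciferase-based ATP luminescence.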

[11] = Cell Viability - LYMP1-003 - Assay at 40 hr (AID 964); further: nearly all actives have a fitted effect of over 60% in size; further: potency means the concentration at half of the fitted maximal effect
How it was run: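 Acute toxicity is scored as a concentration-dependent loss of intracellular ATP in LYMP1-003 cells (2500/well, complete medium) after 40 hr at 37 C, measured by CellTiter-Glo luminescence; AC50 values derive from standard Hill modelling.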

[12] = Cell Viability - LYMP2-003 (AID 965);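 further: cells exposed to compounds for 24 h before reading; nearly all actives have a fitted effect of over 50% in size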; further: potency means the concentration at half of the fitted maximal effect
How it was run: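 Acute cytotoxicity is scored as a concentration-dependent drop in intracellular ATP, measured by luciferase luminescence in human lymphoblastoid cells treated for 24 hours at 37 C. AC50 values derive from Hill-equation modelling.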

[13] = Cell Viability - LYMP2-004 (AID 966); further: nearly all actives have a fitted effect of over 65% in size; further: potency means the concentration at half of the fitted maximal effect
How it was run: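 Viable-cell number estimated from ATP luminescence (CellTiter-Glo) in 2500 human lymphoblastoid cells/well after 24 hr at 37 C with compound. AC50 fitted to the standard Hill equation.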

[14] = Cell Viability - LYMP2-005 (AID 967); further: potency means the concentration at half of the fitted maximal effect
How it was run: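 qHTS viability screen in LYMP2-005 cells: 24 h at 37 C with compound, ATP luminescence via CellTiter-Glo, AC50 from Hill curves.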

[15] = qHTS Assay for Identification of Small Molecule Agonists for Thrombopoietin (TPO) Signaling Pathway (AID 917)
How it was run: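 Quantitative HTS for pathway activators: compounds were pin-transferred onto IL-3-starved Ba/F3 cells expressing human TPO receptor, TPO was added at its EC50 (26 pM final), and after 24 hrs at 37 C reporter luciferase was measured.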

[16] = target: Pyruvate kinase (Leishmania mexicana) (UniProt Q27686); experiment: qHTS Validation Assay for Inhibitors of Leishmania Mexicana Pyruvate Kinase (AID 945)
How it was run: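 Luminescent ATP detection (PKLight) after a 1 h room-temperature reaction of 0.2 nM LmPYK E451W mutant with 0.5 mM PEP and 0.1 mM ADP at pH 7.2. Activity is normalized to DMSO-only control wells.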

[17] = target: Pyruvate kinase PKM (Homo sapiens) (UniProt P14618); experiment: qHTS Assay for Activators of Human Muscle Pyruvate Kinase (AID 954; active means well fitted curve in the direction sought with a large enough effect, not every such curve was filed as active)
How it was run: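 PKM2, human, >95% pure, 0.1 nM; PEP 0.5 mM (Km), ADP 0.1 mM; 50 mM imidazole pH 7.2, 50 mM KCl, 0.01% Tween 20, 0.05% BSA; 1 h RT; luciferase luminescence readout.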

[18] = target: Muscarinic acetylcholine receptor M1 (Rattus norvegicus) (UniProt P08482); experiment: qHTS Assay for Antagonists of Acetylcholine Muscarinic M1 Receptor: Measurement of IP-One Response (AID 944); further: nearly all actives have a fitted effect of over 75% in size
How it was run: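 Antagonism was measured as loss of carbachol-driven (EC80) IP1 accumulation in CHO cells carrying rat M1, using a homogeneous IP-One TR-FRET kit read at 620 and 665 nm.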

[19] = qHTS Assay for Identification of Small Molecule Agonists for Hypoxia Response Element Signaling Pathway (AID 914; active means well fitted activation curve with a large enough effect in the signal ratio, with a control signal flat, not every such curve was filed as active; the % refers to the signal ratio); conditions: ME-180 (cervical carcinoma) HRE-bla reporter, beta-lactamase ratio, CoCl2, 17 h; hits give high values
How it was run: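 HRE-bla ME-180 cells, overnight plating in Opti-MEM with 0.5% dialyzed FBS; cpd titration + EC50 CoCl2, 17 h, 37 degrees Celsius; CCF4 2.5 h RT; 460/530 nm ratio; AC50.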

[20] = target: Muscarinic acetylcholine receptor M1 (Rattus norvegicus) (UniProt P08482); experiment: qHTS Assay for Antagonists of Acetylcholine Muscarinic M1 Receptor: Kinetic Measurement of Intracellular Calcium Response (AID 943);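 further: Fluo-4 calcium signal as peak divided by basal fluorescence over 4 min; series mostly up to about 35 µM; nearly all actives have a fitted effect of over 75% in size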
How it was run: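 Quantitative HTS in CHO-M1 (rat receptor) cells: 10 min compound exposure ahead of 100 nM carbachol, Fluo-4 fluorescence followed 4 min, value expressed as peak-to-basal ratio.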

Sequence of Pyruvate kinase (Leishmania mexicana) (Q27686 2-499 E452W): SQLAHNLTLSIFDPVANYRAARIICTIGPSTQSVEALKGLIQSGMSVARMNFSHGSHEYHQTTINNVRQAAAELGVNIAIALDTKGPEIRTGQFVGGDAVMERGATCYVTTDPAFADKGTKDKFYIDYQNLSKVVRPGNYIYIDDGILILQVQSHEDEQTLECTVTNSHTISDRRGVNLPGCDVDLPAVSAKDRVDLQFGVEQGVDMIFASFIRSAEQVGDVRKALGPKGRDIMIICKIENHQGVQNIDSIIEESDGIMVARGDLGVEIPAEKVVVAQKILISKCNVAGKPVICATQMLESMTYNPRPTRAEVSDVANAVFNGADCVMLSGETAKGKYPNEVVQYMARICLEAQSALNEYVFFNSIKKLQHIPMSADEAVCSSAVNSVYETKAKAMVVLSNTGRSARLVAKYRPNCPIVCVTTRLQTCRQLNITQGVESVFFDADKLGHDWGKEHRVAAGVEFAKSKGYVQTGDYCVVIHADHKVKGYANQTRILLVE
Sequence of Pyruvate kinase PKM (Homo sapiens) (P14618 whole entry, looked up): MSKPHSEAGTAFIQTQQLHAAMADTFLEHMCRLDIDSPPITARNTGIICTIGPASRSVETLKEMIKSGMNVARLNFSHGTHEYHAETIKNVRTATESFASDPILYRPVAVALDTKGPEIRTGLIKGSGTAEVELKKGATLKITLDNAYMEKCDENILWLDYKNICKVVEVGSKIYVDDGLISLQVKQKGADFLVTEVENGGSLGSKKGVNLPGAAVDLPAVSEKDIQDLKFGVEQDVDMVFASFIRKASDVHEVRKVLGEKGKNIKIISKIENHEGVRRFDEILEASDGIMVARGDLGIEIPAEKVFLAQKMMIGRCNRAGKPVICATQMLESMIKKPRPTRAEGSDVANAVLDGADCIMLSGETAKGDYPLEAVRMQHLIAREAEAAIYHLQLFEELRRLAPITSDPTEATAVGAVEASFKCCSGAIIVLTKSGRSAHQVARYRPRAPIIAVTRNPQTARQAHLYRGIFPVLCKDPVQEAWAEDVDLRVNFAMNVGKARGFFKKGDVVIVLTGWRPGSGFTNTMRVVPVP
Sequence of Muscarinic acetylcholine receptor M1 (Rattus norvegicus) (P08482 whole entry, looked up): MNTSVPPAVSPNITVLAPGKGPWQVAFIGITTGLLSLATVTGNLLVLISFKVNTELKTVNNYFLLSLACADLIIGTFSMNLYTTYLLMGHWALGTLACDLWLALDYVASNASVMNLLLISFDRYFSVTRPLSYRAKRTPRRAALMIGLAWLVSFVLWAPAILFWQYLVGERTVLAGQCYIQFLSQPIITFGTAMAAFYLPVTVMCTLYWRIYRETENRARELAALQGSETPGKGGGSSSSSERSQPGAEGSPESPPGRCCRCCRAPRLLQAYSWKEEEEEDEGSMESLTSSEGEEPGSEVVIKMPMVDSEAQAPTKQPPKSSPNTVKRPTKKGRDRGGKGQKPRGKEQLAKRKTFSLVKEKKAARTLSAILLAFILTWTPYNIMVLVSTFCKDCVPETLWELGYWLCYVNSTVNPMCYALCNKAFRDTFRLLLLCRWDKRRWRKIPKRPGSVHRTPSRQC

SMILES: Cc1nnc(NS(=O)(=O)c2ccc(N)cc2)s1
- Potency [1]: inactive
- Potency [2]: inactive
- Potency [3]: inactive
- Potency [4]: inactive
- Potency [5]: inactive
- Potency [6]: inactive
- Potency [7]: inactive
- outcome [8]: inactive
- Potency [9]: inactive
- Potency [10]: inactive
- Potency [11]: inactive
- Potency [12]: inactive
- Potency [13]: inactive
- Potency [14]: inactive

SMILES: Cn1c(=O)c2c(ncn2CC(O)CO)n(C)c1=O (stereo unspecified)
- Potency [1]: inactive
- Potency [3]: inactive

SMILES: Cc1ccnc2c1NC(=O)c1cccnc1N2C1CC1
- Potency [2]: inactive
- Potency [4]: inactive
- Potency [5]: inactive
- Potency [6]: inactive
- Potency [7]: inactive
- outcome [8]: inactive
- Potency [9]: inactive
- Potency [10]: inactive
- Potency [11]: inactive
- Potency [12]: inactive
- Potency [13]: inactive
- Potency [14]: inactive

SMILES: NC(=O)c1cccc(N)c1
- outcome [15]: inactive
- outcome [16]: inactive
- outcome [17]: inactive

SMILES: NCCCC(O)(P(=O)(O)O)P(=O)(O)O
- Potency [3]: inactive

SMILES: CC(C)(Sc1cc(C(C)(C)C)c(O)c(C(C)(C)C)c1)Sc1cc(C(C)(C)C)c(O)c(C(C)(C)C)c1
- Potency [1]: inactive
- Potency [3]: inactive

SMILES: N[C@@H](Cc1ccc(O)c(O)c1)C(=O)O
- outcome [15]: inactive
- outcome [18]: inactive
- outcome [17]: inactive

SMILES: CC1=CC(=O)c2ccccc2C1=O
- Potency [3]: inactive

SMILES: NNC(=O)c1ccncc1
- Potency [1]: inactive
- Potency [2]: inactive
- Potency [3]: inactive
- Potency [4]: inactive
- Potency [5]: inactive
- Potency [6]: inactive
- Potency [7]: inactive
- outcome [8]: inactive
- Potency [9]: inactive
- Potency [10]: inactive
- Potency [11]: inactive
- Potency [12]: inactive
- Potency [13]: inactive
- Potency [14]: inactive

SMILES: COc1ccc2cc3[n+](cc2c1OC)CCc1cc2c(cc1-3)OCO2
- Potency [2]: 39.8 µM (active)
- Potency [3]: inactive
- Potency [4]: inactive
- Potency [6]: inactive
- outcome [8]: inactive
- Potency [9]: inactive
- Potency [10]: inactive
- Potency [12]: inactive
- Potency [13]: inactive

SMILES: N=C(N)c1ccc(OCCCCCOc2ccc(C(=N)N)cc2)cc1
- Potency [1]: inactive
- activation [19]: 3.68% (inactive)
- Potency [3]: inactive
- Potency [4]: inactive
- Potency [5]: inactive
- Potency [6]: inactive
- Potency [7]: inactive
- outcome [8]: inactive
- Potency [9]: inactive
- Potency [10]: inactive
- Potency [11]: 39.8 µM (active)
- Potency [12]: inactive
- Potency [13]: inactive

SMILES: COc1cnc(NS(=O)(=O)c2ccc(N)cc2)nc1
- activation [19]: 5.32% (inactive)
- Potency [3]: inactive

SMILES: Cc1cc(NS(=O)(=O)c2ccc(N)cc2)no1
- Potency [2]: inactive
- Potency [3]: inactive
- Potency [4]: inactive
- Potency [5]: inactive
- Potency [6]: inactive
- Potency [7]: inactive
- outcome [8]: inactive
- Potency [9]: inactive
- Potency [10]: inactive
- Potency [11]: inactive
- Potency [12]: inactive
- Potency [13]: inactive
- Potency [14]: inactive

SMILES: O=C(N[C@H](CO)[C@H](O)c1ccc([N+](=O)[O-])cc1)C(Cl)Cl
- Potency [2]: inactive
- Potency [4]: inactive
- Potency [5]: inactive
- Potency [6]: inactive
- Potency [7]: inactive
- outcome [8]: inactive
- Potency [9]: inactive
- Potency [10]: inactive
- Potency [11]: inactive
- Potency [12]: inactive
- Potency [13]: inactive
- Potency [14]: inactive

SMILES: C[C@]12C=CC(=O)C=C1CC[C@@H]1[C@@H]2C(=O)C[C@@]2(C)[C@H]1CC[C@]2(O)C(=O)CO
- Potency [2]: inactive
- Potency [4]: inactive
- Potency [5]: inactive
- Potency [6]: inactive
- Potency [7]: inactive
- outcome [8]: inactive
- Potency [9]: inactive
- Potency [10]: inactive
- Potency [11]: inactive
- Potency [12]: inactive
- Potency [13]: inactive
- Potency [14]: inactive

SMILES: OCc1ccc(-c2nn(Cc3ccccc3)c3ccccc23)o1
- outcome [15]: inactive
- outcome [20]: inactive
- outcome [16]: inactive
- outcome [17]: inactive

SMILES: Nc1ccc(S(=O)(=O)Nc2ccccn2)cc1
- Potency [3]: inactive

SMILES: Cc1ncc([N+](=O)[O-])n1CCO
- Potency [1]: inactive
- Potency [2]: inactive
- Potency [3]: inactive
- Potency [4]: inactive
- Potency [5]: inactive
- Potency [6]: inactive
- Potency [7]: inactive
- outcome [8]: inactive
- Potency [9]: inactive
- Potency [10]: inactive
- Potency [11]: inactive
- Potency [12]: inactive
- Potency [13]: inactive
- Potency [14]: inactive

SMILES: COc1cc2ncnc(Nc3cccc(Cl)c3)c2cc1OC
- outcome [15]: inactive
- outcome [16]: inactive
- outcome [17]: inactive

SMILES: CC1=NN(c2ccccc2)C(=O)C1
- Potency [2]: inactive
- Potency [3]: inactive
- Potency [4]: inactive
- Potency [6]: inactive
- Potency [7]: inactive
- outcome [8]: inactive
- Potency [9]: inactive
- Potency [10]: inactive
- Potency [11]: inactive
- Potency [12]: inactive
- Potency [13]: inactive
- Potency [14]: inactive

SMILES: CCc1cc(C(N)=S)ccn1
- Potency [2]: inactive
- Potency [3]: inactive
- Potency [4]: inactive
- Potency [5]: inactive
- Potency [6]: inactive
- Potency [7]: inactive
- outcome [8]: inactive
- Potency [9]: inactive
- Potency [10]: inactive
- Potency [11]: inactive
- Potency [12]: inactive
- Potency [13]: inactive
- Potency [14]: inactive

SMILES: CN(C)c1ccc(C(=C2C=CC(=[N+](C)C)C=C2)c2ccc(N(C)C)cc2)cc1
- Potency [2]: 1.26 µM (active)
- Potency [3]: inactive
- Potency [4]: 12.6 µM (active)
- Potency [5]: 25.1 µM (active)
- Potency [6]: 6.31 µM (active)
- Potency [7]: 3.98 µM (active)
- Potency [9]: 15.8 µM (active)
- Potency [10]: 7.94 µM (active)
- Potency [11]: 2.51 µM (active)
- Potency [12]: 3.16 µM (active)
- Potency [13]: 1.58 µM (active)
- Potency [14]: 2.51 µM (active)

SMILES: NC(N)=NC(N)=NCCc1ccccc1
- Potency [2]: inactive
- Potency [4]: inactive
- Potency [5]: inactive
- Potency [6]: inactive
- Potency [7]: inactive
- outcome [8]: inactive
- Potency [9]: inactive
- Potency [10]: inactive
- Potency [11]: inactive
- Potency [12]: inactive

SMILES: Cc1noc(NS(=O)(=O)c2ccc(N)cc2)c1C
- activation [19]: -20.7% (inactive) and -0.198% (inactive)
- Potency [2]: inactive
- Potency [3]: inactive
- Potency [4]: inactive
- Potency [5]: inactive
- Potency [6]: inactive
- Potency [7]: inactive
- outcome [8]: inactive
- Potency [9]: inactive
- Potency [10]: inactive
- Potency [11]: inactive
- Potency [12]: inactive
- Potency [13]: inactive
- Potency [14]: inactive
